These results are taken from the supplement of paper PMC8975748.

Counter-ions that a name gives are not always drawn.

This test deals with Saccharomyces cerevisiae BY4741 SeMeCo community. The experiment in a line: z-score of subpopulation abundance vs DMSO median, subpopulation auxotrophic for HLM; higher = larger share of this subpopulation than in DMSO controls. The following applies: 10 µM; 24 h; SM minimal medium; subpopulation (auxotrophy): HLM. The essentials: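 A Saccharomyces cerevisiae BY4741 community carried four plasmids, each restoring one auxotrophy and encoding a distinct fluorescent protein. It was pre-grown overnight to OD600 1.0, diluted to 0.3, and 70 µl was added to 384-well plates acoustically predosed with library drugs (10 µM final), then grown 24 h in minimal SM medium. Cells were paraformaldehyde-fixed and imaged by automated confocal microscopy, with single-auxotroph fluorescent strains setting thresholds and autofluorescence correction. Each subpopulation's abundance was scored as a z-score against the vehicle-well median.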
With `OCc1ccccc1O[C@@H]1O[C@H](CO)[C@@H](O)[C@H](O)[C@H]1O` [Salicin], the “z-score of subpopulation abundance” value was -0.5.

As for `CN(C)CCc1c[nH]c2ccc(Cn3cncn3)cc12` [Rizatriptan Benzoate], the “z-score of subpopulation abundance” value was 0.35.

`OCCN(CCO)c1nc(N2CCCCC2)c2nc(N(CCO)CCO)nc(N3CCCCC3)c2n1` [Dipyridamole]: the “z-score of subpopulation abundance” value was found to be 11.4.

For `Cn1nnnc1SCC1=C(C(=O)O)N2C(=O)[C@@H](NC(=O)[C@H](OC=O)c3ccccc3)[C@H]2SC1` [Cefamandole nafate], the “z-score of subpopulation abundance” value is -0.57.

Take `CC(=O)[C@@]1(O)CC[C@H]2[C@@H]3C[C@H](C)C4=CC(=O)CC[C@]4(C)[C@H]3CC[C@@]21C` [Medroxyprogesterone]: the “z-score of subpopulation abundance” value was determined as 0.49.

Take `CC[N+](CC)(CC)CC` [Tetraethylammonium bromide]: the “z-score of subpopulation abundance” value was -0.06.

Regarding `CCC1(c2ccccc2)C(=O)NCNC1=O` [Primidone], the “z-score of subpopulation abundance” value was determined as 0.29.

Turning to `CCCCOc1cc(C(=O)OCCN(CC)CC)ccc1N` [Oxybuprocaine HCl], the “z-score of subpopulation abundance” value is 1.25.

Regarding `C[N+]1(C)[C@@H]2CC[C@H]1C[C@@H](OC(=O)C(O)c1ccccc1)C2` (some centres undefined) [Homatropine Methylbromide], the “z-score of subpopulation abundance” value is -0.66.
